# Bioassay records deposited in PubChem BioAssay by National Center for Advancing Translational Sciences (NCATS).
# Sampled rows, rich in hits. Any-hit rate of the full collection: about 7.8%.
# MARV entry inh: blocks Marburg virus binding to or entry into cells; Marburg virus pseudotyped entry inhibition, cell reporter; Potency, µM (titrated, usually from 37.8 µM), for inactives: top-dose activity change, negative = inhibition, hits mostly inhibitors; 300,000 tested, 1.8% active; AID 540276; calls by dose curve; tested in HEK293 cells; note: potency is the fitted concentration of half-maximal effect
# LASV entry inh: Lassa virus entry inhibition; Potency, µM (highest dose often 37.9 µM), for the others: top-dose activity change, negative = inhibition, usual class: inhibitors; Lassa virus pseudotype entry inhibition, cell reporter; 300,000 tested, 1.2% active; calls by dose curve; tested in HEK293 cells; note: potency is the fitted concentration of half-maximal effect; nearly all actives have a fitted effect of over 50% in size
# HCV inh: inhibitors of hepatitis C virus infection. Huh7.5.1 HCVcc-Cre infection, luciferase reporter, 44 h. Potency, µM (highest dose often 41.8 µM), for the others: at the highest dose activity change, negative = inhibition, hits mostly inhibitors. 340,000 tested, 3.4% active. AID 651820; active = well fitted inhibition curve with a large enough effect; inconclusive = small, poorly fitted or top-dose-only effect, or another doubt; inactive = no such curve, though single readings can be large or run the other way; note: potency is the fitted concentration of half-maximal effect
#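 Cells (1,000/well) were plated 4 h before compound, then infected with HCVcc-Cre virus (~0.5 moi). After 44 h further culture, infection was read as luciferase luminescence following a 15 min substrate incubation at room temperature.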
# VACV mCherry inh: vaccinia inhibition (mCherry reporter) | Vaccinia virus mCherry reporter infection, fluorescence | Potency, µM (top dose mostly 36.5 µM), inactives show at the top dose activity change, negative = inhibition, most hits filed as inhibitors | 310,000 tested, 0.63% active | AID 720579; calls by dose curve; tested in A549 cells; note: potency is the fitted concentration of half-maximal effect; nearly all actives have a fitted effect of over 35% in size
# HCMV inh: human cytomegalovirus inhibition | activity change, negative = inhibition, % at 57.5 µM | 410,000 tested, 4.5% active | HFF cells, HCMV-luciferase reporter, 72 h; stronger effect = lower value | AID 1259415; in the data active = activity change below about -60%; inconclusive = no clear call, values can overlap the other calls; inactive = above about -39%
#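 Human foreskin fibroblasts infected with luciferase-reporter HCMV at MOI 1 PFU/cell, compounds at two doses. Luciferase measured 72 h post infection; normalized to buffer-only basal and Salinomycin (10uM) controls.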
# VACV Venus inh: inhibitors of vaccinia virus (Venus reporter) | 330,000 tested, 0.46% active | Vaccinia virus Venus reporter expression, fluorescence | Potency, µM (series often up to 36.5 µM), for the others: at the highest dose activity change, negative = inhibition, most hits filed as inhibitors | AID 720580; calls by dose curve; tested in A549 cells; note: potency is the fitted concentration of half-maximal effect; nearly all actives have a fitted effect of over 30% in size
# * marks the source's active call; other numbers are inactive results; i = inactive; ? = inconclusive; nt = no result shown; ! = not active in a repeat; [ ] = remark or other dose. % is set by controls: 0 for no effect and ±100 for the full control effect.
SMILES,MARV entry inh,LASV entry inh,HCV inh,VACV mCherry inh,HCMV inh,VACV Venus inh
Cc1ccc(C(=O)NC(=S)Nc2cccnc2Cl)cc1,?,?,-23.4%,-2.3%,95.7,-15.0%
O=S(=O)(c1ccc(Cl)cc1)N1CCCC(c2nc(-c3ccc(F)cc3)no2)C1 (stereo not given),nt,nt,13.3%,i,19.9,-20.1%
CCOC(=O)Cn1nnnc1C(C(C)C)N(Cc1cccs1)Cc1cc2cc(C)ccc2[nH]c1=O (stereo not given),9.2µM*,?,?,nt,-11.0,nt
COc1ccc(/C=N/Nc2cc(C)nc3c(C)cccc23)cc1,nt,nt,12.6µM*,nt,-23.5,nt
C[C@@H](N)[C@@H](O)c1ccc(O)c(O)c1,12.5µM*,?,nt,nt,nt,nt
CCOC(=O)C(=Cc1cc(=O)c(OC)co1)C(=O)OCC,?,?,10µM*,nt,-84.3*,nt
O=C1c2cccc3c([N+](=O)[O-])ccc(c23)C(=O)N1c1ccc(Cl)cn1,?,?,10µM*,-9.8%,-105.1*,36.1%
CCOc1ccc(CN2CCN(S(=O)(=O)c3ccc(Cl)cc3)CC2)cc1,nt,?,nt,-28.3%,-14.7,-24.6%
CN1CCN(c2ccc(-c3ccc4ccccc4n3)cc2)CC1,?,?,15.8µM*,0.3%,-92.1*,-2.0%
COc1cc2c(cc1NC(=O)Nc1ccccc1)oc1ccccc12,-4.0%,-18.8%,5.01µM*,nt,-27.9,?
Oc1ccc(C(=S)N2CCCCC2)cc1Cl,-15.6%,-10.3%,11.6%,nt,-75.2*,nt
O=C(Nc1nnc(CCc2ccccc2)s1)C1CCN(C(=O)c2ccco2)CC1,nt,nt,nt,-13.7%,nt,-9.0%
Cc1ccc(S(=O)(=O)N2CCN(C(=O)c3ccccc3OCc3c(C)noc3C)CC2)cc1,nt,nt,0.562µM*,nt,0.2,nt
COc1ccc(CCNC(=O)c2ccc(CNS(=O)(=O)c3cccc(Cl)c3)cc2)cc1OC,?,?,7.94µM*,-17.3%,-6.7,-28.4%
CCc1cc2c(nc1CC)CCN(CC/C(C)=N/OC[C@@H](O)[C@H]1O[C@@H]3OC(C)(C)O[C@@H]3[C@H]1O)C2,-6.4%[14.2 µM],nt,nt,nt,nt,nt
COc1cc2c3nnc(-c4ccccc4)c-3cn(Cc3ccc(F)cc3)c2cc1OC,?,-14.7%,-21.0%,-15.7%,-66.0*,-2.8%
O=C(Nc1nc(-c2ccc3ccccc3c2)cs1)C1CCN(S(=O)(=O)c2cccs2)CC1,-1.8%,?,?,-4.0%,-74.7*,-10.8%
CCn1c(=O)c2sccc2n2c(CCC(=O)N3CCN(c4ccc(C(C)=O)cc4)CC3)nnc12,2.9%[46.1 µM],-2.9%[46.1 µM],nt,-0.1%,13.0,0.6%
Cc1c(C(=O)OCCOc2ccccc2)[nH]c2c1C(=O)CC(c1ccccc1)C2 (stereo not given),?,-23.3%[46.1 µM],nt,?,-36.7,-29.4%[7.34 µM]
CCOCCCNC1=C(Cl)C(=O)c2ccccc2C1=O,nt,nt,-12.6%,nt,-26.5,nt
COc1ccc2oc(C(=O)Nc3ccc(S(=O)(=O)N(C)C4CCN(C)CC4)cc3)c(C)c2c1,nt,nt,11.2µM*,nt,-112.5*,nt
O=C(C1CCCCC1)N1CC(=O)N2CCc3ccccc3C2C1 (stereo not given),?,?,nt,-5.0%,nt,-1.8%
Cc1[nH]c2ccccc2c1C(=O)CSc1nc2ncc(Cl)cc2[nH]1,-10.2%,?,-0.1%,-7.3%,-62.3*,-18.2%
Cc1cccc(COCC(Cc2ccccc2)N2CCN(C(=O)c3cccc(Cl)c3)CCC2=O)c1 (stereo not given),-13.0%,5.17µM*,?,i,2.6,?
Cc1ccccc1Nc1cc(C)c2c(O)cccc2n1,?,-12.6%,-5.4%[8.37 µM],?,-89.4*,-3.8%
SMILES,MARV entry inh,LASV entry inh,HCV inh,VACV mCherry inh,HCMV inh,VACV Venus inh
O=C1c2cccc3c([N+](=O)[O-])ccc(c23)C(=O)N1O,nt,nt,0.2%,i,15.1,162.3%
CSc1nc2sc3c(c2c(=O)n1C)CCCC3,11.9%,1.6%,11.2µM*,-12.8%,-9.4,-15.7%
CN(C)c1ccc(CNCCC(Cc2ccccc2)c2ccco2)cc1 (stereo not given),14.6µM*,?,?,?,?,-10.7%
O=C(c1ccccc1)c1ccc(C(=O)N2CCN(c3ccc(O)cc3)CC2)cc1,nt,nt,-3.0%,nt,-78.0*,nt
O=[N+]([O-])c1ccc(Sc2nnnn2-c2ccccc2)nc1,12.6µM*,?,?,-25.8%,-88.1*,-22.4%
C=CCOC(=O)N[C@H](/C(C(=O)OC)=C(\C)NCc1ccccc1)c1ccc(Br)cc1,7.1%[14.2 µM],nt,nt,nt,nt,nt
COc1cccc2c1NC1(C)c3ccccc3-n3nncc3CN1C2=O (stereo not given),nt,nt,nt,nt,-7.8,nt
Cc1cc(C)c2nc(C)cc(Nc3ccc(C(=O)N(C)C)cc3)c2c1,nt,nt,5.6%,nt,nt,nt
CCOCCn1c(=NC(=O)c2ccc(S(=O)(=O)N3CCOCC3)cc2)sc2cc(S(N)(=O)=O)ccc21,-0.1%[46.1 µM],17.4%[46.1 µM],22.4µM*,i,-62.6*,-24.4%
CCOc1ccc(CCNC(=O)c2ccc(CNS(=O)(=O)c3ccccc3)cc2)cc1OCC,?,-16.2%,?,-13.4%,-71.6*,-18.9%
CCC(=NCCO)c1c(O)n(C2CCCCC2)c(=O)[nH]c1=O,3.7%,-15.0%,14.3%,-10.9%,15.1,-6.2%
CCOCCCNC(=O)c1cnc2sc(N3CCCCC3)nn2c1=O,nt,-2.8%[46.1 µM],nt,10.6%,2.6,-5.5%
COc1ccc2[nH]c(C)c(CCNC(=S)Nc3cc(C)cc(C)c3)c2c1,33.3%,-16.2%,-19.1%[8.37 µM],-20.2%,?,?
CC(=O)c1cccc(NC(=O)c2cc3c(s2)-c2c(C)cccc2OC3)c1,7.4%[46.1 µM],nt,nt,11.2µM*,?,20µM*
CCN1c2ccccc2-c2nc(SCC(=O)Nc3cc(F)ccc3F)ncc2S1(=O)=O,nt,?,nt,-29.7%,?,-22.3%
COc1cccc(NC(=O)c2cc(-c3ccncc3)nc3c(C)cc(C)cc23)c1,?,?,10µM*,-5.0%,-30.7,-2.9%
CC(=O)N1CCc2cc(Br)cc(S(=O)(=O)N3CCN(c4cccc(C)c4)C(C)C3)c21 (stereo not given),-1.8%[46.1 µM],-0.2%[46.1 µM],nt,-7.4%,-4.1,6.8%
Oc1c(C(Nc2cccnc2)c2ccc(C(F)(F)F)cc2)ccc2cccnc12 (stereo not given),nt,nt,nt,8.91µM*,nt,?
O=C(N/N=C/c1cc([N+](=O)[O-])ccc1O)c1ccc(COc2ccc3c(c2)CCC3)o1,?,?,-27.0%,?,-95.9*,-15.5%
COc1ccc(N=C2SCC(c3ccccc3)=NN2C)cc1,nt,nt,?,nt,-13.8,nt
Cc1cc(C)cc(-n2ccnc2SCC(=O)Nc2ccc(C)c(Cl)c2)c1,nt,16.0%[46.1 µM],nt,-17.7%,-21.3,2.5%
O=[N+]([O-])c1ccc2nc(CO)[nH]c2c1,nt,nt,nt,-19.1%,nt,-15.7%
Cc1c(Cl)cccc1NC(=O)Cn1nc(C)c2sc3ccccc3c2c1=O,?,27.8%[46.1 µM],nt,?,10.1,?
COC(=O)CC(NC1CCN(c2nc(C)c3cc4c(cc3n2)CCC4)CC1)C(=O)OC (stereo not given),nt,nt,nt,-10.0%,nt,4.2%
